Measured values reported in PubChem BioAssay (NCI).
Values joined by “and” are separate entries in the source; they are usually repeats but may differ in a detail not shown here. Identical values can stand only once. About 79,000 compounds went through this panel and 15% of them were active in at least one assay; those are over-represented in the sample as a whole. Some structures have more than one record in an assay (separate samples or runs), and their calls can disagree. Active and inactive are the calls of the source. Cut-off read from the data, not from the text of the source: active = growth inhibition above about 70%; inactive = the rest.

Tests used:
[1] = NCI Yeast Anticancer Drug Screen. Data for the rad50 strain (AID 155);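 note: 0% = growth of vehicle-only cultures of the same strain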; settings: S. cerevisiae rad50 strain growth inhibition, stronger effect = higher value
In short: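 Inhibition values express reduced yeast growth in compound-treated cultures relative to vehicle-treated controls.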

[2] = NCI Yeast Anticancer Drug Screen. Data for the mec2-1 strain (AID 157); settings: S. cerevisiae mec2-1 strain, stronger effect = higher value
In short: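 Strain: mec2-1 (DNA repair/cell cycle alteration). Compound exposure, then growth measured; inhibition expressed relative to vehicle.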

[3] = NCI Yeast Anticancer Drug Screen. Data for the sgs1 mgt1 strain (AID 161);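 note: 0% = growth of cultures given vehicle only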; settings: S. cerevisiae sgs1 mgt1 strain, stronger effect = higher value
In short: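 Genetically altered yeast, compound exposure, growth inhibition relative to vehicle.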

[4] = NCI Yeast Anticancer Drug Screen. Data for the cln2 rad14 strain (AID 165);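 note: 0% = growth equal to vehicle treated cultures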; settings: S. cerevisiae cln2 rad14 strain, stronger effect = higher value
In short: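 Compounds are applied to the cln2 rad14 yeast strain, and growth is then compared with that of vehicle-treated cultures to give inhibition.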

[5] = NCI Yeast Anticancer Drug Screen. Data for the bub3 strain (AID 167); settings: S. cerevisiae bub3 mutant strain, stronger effect = higher value
In short: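 Steps: expose the mutant yeast strain to compound; grow alongside vehicle-treated cultures; measure growth; express inhibition against the vehicle cultures.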

[6] = NCI Yeast Anticancer Drug Screen. Data for the mlh1 rad18 strain (AID 175); settings: S. cerevisiae mlh1 rad18 strain growth inhibition, stronger effect = higher value
In short: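 Read-out is yeast growth inhibition, calculated against vehicle-only controls. The compound was applied to a strain engineered with DNA damage repair alterations.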

[7] = at 5.0 µM (retest, dose inferred, filed as 0.5)
[8] = at 50.0 µM (retest, dose inferred, filed as 5.0)

Measured: growth inhibition

CC(C)(C)OC(=O)NCCc1cccc2c1oc1c(CCC(=O)O)cccc12
inactive: [1]; [7] -14% | [2]; [7] -1% | [3]; [7] 3% | [3]; [8] 53% | [3]; at 50.0 µM 68.7% | [4]; [7] -16% | [5]; [7] -20% | [6]; [7] -7%
active: [1]; [8] 76% | [1]; at 50.0 µM 89.6% | [2]; [8] 95% | [2]; at 50.0 µM 78.4% | [4]; [8] 99% | [4]; at 50.0 µM 87% | [5]; [8] 88% | [5]; at 50.0 µM 79.6% | [6]; [8] 96% | [6]; at 50.0 µM 83.5%

O=C(/C=C/c1ccc(Cl)cc1)NC1C=Nc2ccc([N+](=O)[O-])cc2NC1=O (stereo not given)
inactive: [1]; [7] 32% | [2]; [7] -27% | [3]; [7] 29% | [4]; [7] 13% | [5]; [7] 0% | [6]; [7] 13%
active: [1]; [8] 94% | [1]; at 50.0 µM 95.8% | [2]; [8] 93% | [2]; at 50.0 µM 96.5% | [3]; [8] 93% | [3]; at 50.0 µM 96.6% | [4]; [8] 93% | [4]; at 50.0 µM 92.5% | [5]; [8] 92% | [5]; at 50.0 µM 92.3% | [6]; [8] 88% | [6]; at 50.0 µM 97.2%

O=S(=O)(O)c1ccc(NN(c2c(O)ccc3ccccc23)S(=O)(=O)O)cc1
inactive: [1]; [7] -12% | [1]; [8] 1% | [1]; at 50.0 µM 18.2% | [2]; [7] -5% | [2]; [8] -11% | [2]; at 50.0 µM -3.1% | [3]; [7] -16% | [3]; [8] -12% | [3]; at 50.0 µM -19.7% | [4]; [7] -17% | [4]; [8] -84% | [4]; at 50.0 µM 43.9% | [5]; [7] -9% | [5]; [8] -10% | [5]; at 50.0 µM -29.8% | [6]; [7] -12% | [6]; [8] -19% | [6]; at 50.0 µM 15.1%

CCn1c2ccccc2c2ccc(N=Cc3ccc(N(C)C)cc3)cc21
active: [1]; [8] 78% | [5]; at 50.0 µM 70.7%
inactive: [1]; [7] 1% | [1]; at 50.0 µM 61.6% | [2]; [7] -1% | [2]; [8] 17% | [2]; at 50.0 µM 41.5% | [3]; [7] 2% | [3]; [8] 40% | [3]; at 50.0 µM 61% | [4]; [7] 0% | [4]; [8] 45% | [4]; at 50.0 µM 27.4% | [5]; [7] -3% | [5]; [8] 25% | [6]; [7] 5% | [6]; [8] 37% | [6]; at 50.0 µM 47.5%

CCOC(=O)c1c[nH]c2c([N+](=O)[O-])cc(OC)cc2c1=O
inactive: [1]; [7] -1% | [1]; [8] 32% | [1]; at 50.0 µM 10.6% and 61.4% | [2]; [7] 2% | [2]; [8] 21% | [2]; at 50.0 µM 40.1% and 35.2% | [3]; [7] 3% | [3]; [8] 41% | [3]; at 50.0 µM 36% and 16.3% | [4]; [7] -6% | [4]; [8] 24% | [4]; at 50.0 µM -11.7% and -10.1% | [5]; [7] 2% | [5]; [8] 46% | [5]; at 50.0 µM 18.6% and 61% | [6]; [7] 6% | [6]; [8] 42%
56.9% (inactive) and 73% (active): [6]; at 50.0 µM

CCN(CC)c1ccc(/C=C/c2ccnc3ccccc23)cc1
inactive: [1]; [7] -11% and 0% | [2]; [7] -3% and 1% | [3]; [7] 4% and -3% | [4]; [7] -10% and 7% | [5]; [7] 28% and -4% | [6]; [7] 17% and 16%
active: [1]; [8] 95% and 98% | [1]; at 50.0 µM 99% and 98.3% | [2]; [8] 98% and 99% | [2]; at 50.0 µM 99% and 97.8% | [3]; [8] 94% and 98% | [3]; at 50.0 µM 99.1% and 98.5% | [4]; [8] 97% and 98% | [4]; at 50.0 µM 98.6% and 97.5% | [5]; [8] 98% and 99% | [5]; at 50.0 µM 98.7% and 98.3% | [6]; [8] 97% and 98% | [6]; at 50.0 µM 98.3% and 97.4%

Nc1ccc2cc3ccc(N)cc3nc2c1
active: [1]; [8] 86%
inactive: [1]; [7] 21% | [2]; [7] 9% | [2]; [8] 31% | [2]; at 50.0 µM 32.5% and 54.3% | [3]; [7] 11% | [3]; [8] 37% | [3]; at 50.0 µM 3.15% and 35% | [4]; [7] 12% | [4]; [8] 11% | [4]; at 50.0 µM 9.45% and 69.2% | [5]; [7] 6% | [5]; [8] 20% | [5]; at 50.0 µM 19.8% and 36.3% | [6]; [7] 9% | [6]; [8] 51%
38.1% (inactive) and 73.2% (active): [1]; at 50.0 µM
15.5% (inactive) and 77% (active): [6]; at 50.0 µM

O=S(=O)(c1ccc(F)cc1)c1ccc(F)cc1
inactive: [1]; [7] -4% | [1]; [8] -4% | [1]; at 50.0 µM -4.4% and 11.7% | [2]; [7] 10% | [2]; [8] 19% | [2]; at 50.0 µM -35.6% and -12.2% | [3]; [7] -6% | [3]; [8] -1% | [3]; at 50.0 µM -3.8% and -3.55% | [4]; [7] -5% | [4]; [8] -7% | [4]; at 50.0 µM 3.2% and 47.4% | [5]; [7] -1% | [5]; [8] 0% | [5]; at 50.0 µM -4.15% and 19.1% | [6]; [7] 3% | [6]; [8] 10% | [6]; at 50.0 µM 6.7% and 35.2%

C=CCN(CC=C)C(CC(=O)C(C)(C)C)=NCC
inactive: [1]; [7] 0% | [1]; [8] -6% | [1]; at 50.0 µM -14.9% | [2]; [7] -7% | [2]; [8] 6% | [2]; at 50.0 µM -7.85% | [3]; [7] 0% | [3]; [8] -6% | [3]; at 50.0 µM -5.85% | [4]; [7] 1% | [4]; [8] 1% | [4]; at 50.0 µM 36% | [5]; [7] -3% | [5]; [8] 3% | [5]; at 50.0 µM -3.75% | [6]; [7] -11% | [6]; [8] 1% | [6]; at 50.0 µM -22.6%

CCSSC(=Nc1ccccc1)OCC(C)C
inactive: [1]; [7] 17% | [1]; at 50.0 µM 62% | [2]; [7] 18% | [3]; [7] 47% | [4]; [7] 50% | [4]; at 50.0 µM 30.8% | [5]; [7] 52% | [6]; [7] 23%
active: [1]; [8] 91% | [2]; [8] 70% | [2]; at 50.0 µM 80.4% | [3]; [8] 97% | [3]; at 50.0 µM 71.8% | [4]; [8] 92% | [5]; [8] 97% | [5]; at 50.0 µM 84.4% | [6]; [8] 82% | [6]; at 50.0 µM 80%

COC1/C=C/OC2(C)Oc3c(C)c(O)c4c(c3C2=O)C(=O)C=C(NC(=O)/C(C)=C\C=C\C(C)C2OC(C)(C)OC(C2C)C(C)C(OC(C)=O)C1C)C4=O (stereo not given)
inactive: [1]; [7] 2% | [1]; at 50.0 µM 51.9% | [2]; [7] 30% | [2]; at 50.0 µM 57.3% | [3]; [7] -3% | [3]; at 50.0 µM 60.8% | [4]; [7] 1% | [4]; at 50.0 µM 57% | [5]; [7] 2% | [5]; at 50.0 µM 45.8% | [6]; [7] 3% | [6]; at 50.0 µM 60.8%
active: [1]; [8] 89% | [2]; [8] 79% | [3]; [8] 73% | [4]; [8] 89% | [5]; [8] 74% | [6]; [8] 92%

CCOC(=O)/C(C#N)=C\c1ccc([N+](=O)[O-])o1
inactive: [1]; [7] 15% | [2]; [7] 12% | [3]; [7] 8% | [4]; [7] 4% | [5]; [7] 12% | [6]; [7] 16%
-13.4% (inactive) and 99.2% (active): [5]; at 50.0 µM
-20.9% (inactive) and 99.3% (active): [3]; at 50.0 µM
-16.9% (inactive) and 99% (active): [6]; at 50.0 µM
19.1% (inactive) and 99% (active): [4]; at 50.0 µM
-12.1% (inactive) and 99.3% (active): [2]; at 50.0 µM
active: [1]; [8] 98% | [2]; [8] 99% | [3]; [8] 99% | [4]; [8] 98% | [5]; [8] 99% | [6]; [8] 99%
-8.25% (inactive) and 99% (active): [1]; at 50.0 µM

CC[N](CC)[Ge]([CH2]C)[CH2]C.C[CH2][Ge]([CH2]C)[CH2]C
inactive: [1]; [7] 40% | [2]; [7] 19% | [3]; [7] 32% | [4]; [7] 54% | [5]; [7] 24% | [6]; [7] 37%
active: [1]; [8] 99% | [1]; at 50.0 µM 87% | [2]; [8] 100% | [2]; at 50.0 µM 90.3% | [3]; [8] 99% | [3]; at 50.0 µM 90% | [4]; [8] 98% | [4]; at 50.0 µM 92.5% | [5]; [8] 99% | [5]; at 50.0 µM 90% | [6]; [8] 99% | [6]; at 50.0 µM 92.3%

CN(C)Cc1cc(CN(C)C)c(O)c(CN(C)C)c1
inactive: [1]; [7] 8% | [1]; [8] 19% | [1]; at 50.0 µM -34.9% and 40.3% | [2]; [7] 2% | [2]; [8] 2% | [2]; at 50.0 µM -58.3% and 59.9% | [3]; [7] 4% | [3]; [8] 11% | [3]; at 50.0 µM 0.25% and 2.75% | [4]; [7] -3% | [4]; [8] -8% | [4]; at 50.0 µM -24.1% and -31.1% | [5]; [7] 14% | [5]; [8] 39% | [5]; at 50.0 µM -43.5% and 65.3% | [6]; [7] -6% | [6]; [8] -9% | [6]; at 50.0 µM -22.2% and 48.1%

CCCn1cnc2c(SCc3ccc(Cl)cc3)nc(N)nc21
inactive: [1]; [7] -7% | [1]; [8] 21% | [2]; [7] -5% | [2]; [8] -10% | [3]; [7] -3% | [3]; [8] 16% | [4]; [7] -32% | [4]; [8] -64% | [5]; [7] -20% | [5]; [8] 7% | [6]; [7] -6% | [6]; [8] 36%
active: [1]; at 50.0 µM 96.9% | [2]; at 50.0 µM 97.5% | [3]; at 50.0 µM 96.2% | [4]; at 50.0 µM 92.8% | [5]; at 50.0 µM 97% | [6]; at 50.0 µM 98%
